Assay results: PubChem BioAssay (NCATS)
Records with an inconclusive call do not appear. Entries that show only a call come without a potency. Activity calls are given as the source filed them. The call rests on the fitted dose curve; in most records, active means well fitted inhibition curve with a large enough effect; inconclusive means small, poorly fitted or top-dose-only effect; inactive means flat fitted curve, though single readings scatter. Where a SMILES comes first, the peptide text is derived from it. [ ]: non-standard residue; d: D form. pGlu = O=C1CC[C@@H](C(=O)O)N1; Thz = O=C(O)[C@@H]1CSCN1

Tests used:
Experiment in all cases: qHTS profiling for inhibitors of Plasmodium falciparum proliferation (AID 504749); further: nearly all actives have a fitted effect of over 60% in size
Conditions in all cases: P. falciparum in erythrocytes, SYBR Green DNA, 72 h; series mostly up to 28.7 µM
DIV17 = system: DIV17
Method in brief: (§1)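 Three-day growth assay of blood-stage parasites in erythrocytes (0.3% parasitemia, 2.5% hematocrit) at 37 C, 5% CO2, quantified by SYBR Green DNA staining after overnight detergent lysis.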

DIV30 = system: DIV30
Method in brief: as §1

Dd2 = system: Dd2
Method in brief: as §1

ECU = system: ECU
Method in brief: as §1

FAB9 = system: FAB9
Method in brief: as §1

GB4 = system: GB4
Method in brief: as §1

HB3 = system: HB3
Method in brief: as §1

ICS = system: ICS
Method in brief: as §1

JCK = system: JCK
Method in brief: as §1

N140 = system: N140
Method in brief: as §1
Potency means the concentration at half of the fitted maximal effect.

Structure (SMILES)	Potency (DIV17)	Potency (DIV30)	Potency (Dd2)	Potency (ECU)	Potency (FAB9)	Potency (GB4)	Potency (HB3)	Potency (ICS)	Potency (JCK)	Potency (N140)
[O-][n+]1ccccc1SSc1cccc[n+]1[O-]	0.536 µM (active)	1.2 µM (active)	0.891 µM (active)	1.12 µM (active)	1.58 µM (active)	0.757 µM (active)	0.891 µM (active)	0.794 µM (active)	4.47 µM (active)	0.708 µM (active)
CCCCCCOc1ccccc1C(N)=O	inactive	inactive	inactive	inactive	inactive	inactive	inactive	inactive	inactive	inactive
CCCOC(=O)c1ccc(O)cc1	inactive	inactive	inactive	inactive	inactive	inactive	inactive	inactive	inactive	inactive
CC1OC1P(=O)(O)O (stereo not drawn)	inactive	inactive	inactive	inactive	inactive	inactive	inactive	inactive	inactive	inactive
Nc1ccc(O)c(C(=O)O)c1	inactive	inactive	inactive	inactive	inactive	inactive	inactive	inactive	inactive	inactive
O=C(/C=C/c1ccccc1)NCCO	inactive	inactive	inactive	inactive	inactive	inactive	inactive	inactive	inactive	inactive
CC1(C)C[C@@H]1C(=O)N/C(=C\CCCCSC[C@H](N)C(=O)O)C(=O)O	inactive	inactive	inactive	inactive	inactive	inactive	inactive	inactive	inactive	inactive
Cc1ccccc1CNc1ncnc2c1ncn2C1OC(CO)C(O)C1O (stereo not drawn)	inactive	inactive	inactive	inactive	inactive	inactive	inactive	inactive	inactive	inactive
O=C(O)Cc1ccc(-c2ccccc2)cc1	inactive	inactive	inactive	inactive	inactive	inactive	inactive	inactive	inactive	inactive
C=CCN1C(=O)C(CC(C)C)NC1=S (stereo not drawn)	inactive	inactive	inactive	inactive	inactive	inactive	inactive	inactive	inactive	inactive
C=CCCCCCCCCC(=O)O	inactive	inactive	inactive	inactive	inactive	inactive	inactive	inactive	inactive	inactive
O=C(O)/C=C/C(O)c1ccc(Cl)cc1 (stereo not drawn)	inactive	inactive	inactive	inactive	inactive	inactive	inactive	inactive	inactive	inactive
c1ccc2sc(SSc3nc4ccccc4s3)nc2c1	inactive	inactive	inactive	inactive	inactive	inactive	inactive	inactive	inactive	inactive
C=CC(N)CCC(=O)O (stereo not drawn)	inactive	inactive	inactive	inactive	inactive	inactive	inactive	inactive	inactive	inactive
O=C(O)[C@H](CC(=O)N1C[C@H]2CCCC[C@H]2C1)Cc1ccccc1	inactive	inactive	inactive	inactive	inactive	inactive	inactive	inactive	inactive	inactive
C#C[C@]1(O)CC[C@H]2[C@@H]3CCc4cc(O)ccc4[C@H]3CC[C@@]21C	inactive	inactive	inactive	inactive	inactive	inactive	inactive	inactive	inactive	inactive
CCOc1ccc2nc(S(N)(=O)=O)sc2c1	inactive	inactive	inactive	inactive	inactive	inactive	inactive	inactive	inactive	inactive
N=c1ccn2c(n1)O[C@H]1[C@H](O)[C@@H](CO)O[C@H]12	inactive	inactive	inactive	inactive	inactive	inactive	inactive	inactive	inactive	inactive
CN1CCN(c2cc3c(nn2)Oc2ccccc2N3C)CC1	inactive	inactive	inactive	inactive	inactive	inactive	inactive	inactive	inactive	inactive
Cc1ccc(C(=O)c2ccc(CC(=O)O)n2C)cc1	inactive	inactive	inactive	inactive	inactive	inactive	inactive	inactive	inactive	inactive
CCCCCCCCCCCCCCCCCC(=O)O	inactive	inactive	inactive	inactive	inactive	inactive	inactive	inactive	inactive	inactive
Cc1[nH]cnc1CN1CCc2c(c3ccccc3n2C)C1=O	inactive	inactive	inactive	inactive	inactive	inactive	inactive	inactive	inactive	inactive

Structure (SMILES)	Potency (DIV17)	Potency (DIV30)	Potency (Dd2)	Potency (ECU)	Potency (FAB9)	Potency (GB4)	Potency (HB3)	Potency (ICS)	Potency (JCK)	Potency (N140)
CCOC(=O)c1ccccc1O	inactive	inactive	inactive	inactive	inactive	inactive	inactive	inactive	inactive	inactive
CC(C(=O)O)c1ccc2c(c1)[nH]c1ccc(Cl)cc12 (stereo not drawn)	inactive	inactive	inactive	inactive	inactive	inactive	inactive	inactive	inactive	inactive
Cc1ccc(O)c(-n2nc3ccccc3n2)c1	inactive	inactive	inactive	inactive	inactive	inactive	inactive	inactive	inactive	inactive
COc1cc2c3cc1Oc1cc(ccc1O)C[C@@H]1c4c(cc(OC)c(O)c4Oc4ccc(cc4)C[C@@H]3N(C)CC2)CC[N+]1(C)C	inactive	inactive	inactive	inactive	inactive	inactive	inactive	inactive	inactive	inactive
Nc1cc(-c2ccncc2)c[nH]c1=O	inactive	inactive	inactive	inactive	inactive	inactive	inactive	inactive	inactive	inactive
CCC1C(=O)OCC1Cc1cncn1C (stereo not drawn)	inactive	inactive	inactive	inactive	inactive	inactive	inactive	inactive	inactive	inactive
CC1(C)[C@@H](O)CC[C@]2(C)[C@H]3C(=O)C=C4[C@@H]5C[C@@](C)(C(=O)O)CC[C@]5(C)CC[C@@]4(C)[C@]3(C)CC[C@@H]12	inactive	inactive	inactive	inactive	inactive	inactive	inactive	inactive	inactive	inactive
Cc1c(Nc2ncccc2C(=O)O)cccc1C(F)(F)F	inactive	inactive	inactive	inactive	inactive	inactive	inactive	inactive	inactive	inactive
Nc1c(CC(=O)O)cccc1C(=O)c1ccc(Br)cc1	inactive	inactive	inactive	inactive	inactive	inactive	inactive	inactive	inactive	inactive
O=C(O)COc1ccc(C(=O)c2cccs2)c(Cl)c1Cl	inactive	inactive	inactive	inactive	inactive	inactive	inactive	inactive	inactive	inactive
O=C1CC[C@@H](C(=O)N2CSC[C@H]2C(=O)O)N1 ([pGlu]-[Thz]-OH)	inactive	inactive	inactive	inactive	inactive	inactive	inactive	inactive	inactive	inactive
CC1(C)S[C@@H]2[C@H](NC(=O)[C@H](NC(=O)N3CCN(S(C)(=O)=O)C3=O)c3ccccc3)C(=O)N2[C@H]1C(=O)O	inactive	inactive	inactive	inactive	inactive	inactive	inactive	inactive	inactive	inactive
COc1cc(CNC(=O)CCCC/C=C/C(C)C)ccc1O	inactive		inactive	inactive	inactive	inactive	inactive	inactive	inactive	inactive
CC(N)C(=O)OC(C)(C)Cc1ccc(Cl)cc1 (stereo not drawn)	8.49 µM (active)		7.94 µM (active)		inactive	5.36 µM (active)	inactive		inactive	
COC(=O)C1=C(C)NC(C)=C(C(=O)OCC(C)C)C1c1ccccc1[N+](=O)[O-] (stereo not drawn)		16.9 µM (active)		10 µM (active)		12 µM (active)		3.55 µM (active)		
O=C(Nc1ccc(C(=O)O)c(O)c1)c1ccccc1		inactive	inactive	inactive	inactive	inactive	inactive	inactive	inactive	inactive
O=C(O)c1cc(O)c(O)c(O)c1		inactive		inactive			inactive			
C[S+](CC[C@H](N)C(=O)O)C[C@H]1O[C@@H](n2cnc3c(N)ncnc32)[C@H](O)[C@@H]1O (stereo partly drawn)	inactive	inactive	inactive		inactive	inactive	inactive	inactive	inactive	1 µM (active)
c1ccc2sc(SN3CCOCC3)nc2c1		inactive			inactive	inactive	inactive	12.6 µM (active)	inactive	
CN1[C@@H]2CC[C@H]1CC(OC(=O)C(CO)c1ccccc1)C2 (stereo partly drawn)	inactive		inactive	inactive	inactive	inactive	inactive	inactive	inactive	inactive
O=c1[nH]c2ccccc2n1CCCN1CCN(C(c2ccccc2)c2ccccc2)CC1	13.5 µM (active)		11.2 µM (active)		inactive	13.5 µM (active)	inactive	7.94 µM (active)	inactive	11.2 µM (active)
